From PMC13494018
Unmarked numbers belong to inactive results. No rule for the calls is given here.

Target: VTCN1, Q7Z7D3
Sequence (Q7Z7D3 whole entry): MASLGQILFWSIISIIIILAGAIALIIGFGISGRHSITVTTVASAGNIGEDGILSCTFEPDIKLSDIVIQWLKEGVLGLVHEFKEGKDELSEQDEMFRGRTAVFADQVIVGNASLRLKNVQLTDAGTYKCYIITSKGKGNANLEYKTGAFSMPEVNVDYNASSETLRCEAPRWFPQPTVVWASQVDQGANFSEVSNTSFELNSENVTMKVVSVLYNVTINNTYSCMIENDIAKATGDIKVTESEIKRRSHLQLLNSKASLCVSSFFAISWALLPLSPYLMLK

Row | Binder | binding in a display sort
1 | design_601_c3fd07b4-2f34-4ad8-bd4e-2749faf628eb_587_dldesign_0_cycle1_af2pred (protein) NEEKAKTALSEGNAYYRMALDAVKIGVKKEDVLALIDEAEKYFEKAAELYKDNPEKAKKIKELGKEKTEEARKALEEA | not found
2 | design_601_c3fd07b4-2f34-4ad8-bd4e-2749faf628eb_592_dldesign_0_cycle1_af2pred (protein) SSADILREYRRALQEATKAAAAADPANKEEILKEGAKAREEVVDAFSESDELGKKTAEEQLAKIKARKKAAE | not found
3 | design_602_0a1f3d3d-7d26-454b-9b34-ebe8ef9bc7d4_19_dldesign_0_cycle1_af2pred (protein) MEEEEELKKKKEELLKLKKKLEEAYDIAAELAAKNPEYLDEVLEKYREGLRYLKLGGENPENYEEYYEKAKEKLKEIEEIAKKLK | not found
4 | design_601_c3fd07b4-2f34-4ad8-bd4e-2749faf628eb_2458_dldesign_0_cycle1_af2pred (protein) MEKAKEEALKLIKELLEATKLPKGKASQIALELAAEADWLAKKSSPEAAELFNALAEAARAVVKDKEKGKELAKKVKEKVEK | not found
5 | design_601_c3fd07b4-2f34-4ad8-bd4e-2749faf628eb_2331_dldesign_0_cycle1_af2pred (protein) HMEEEAYKAKVEKAKAAMKEAADKLVSDPEAAKKQITQIAKDTAKELIATGTPAGKAAAQDALAEATAAKTELDKKAK | not found
6 | design_601_c3fd07b4-2f34-4ad8-bd4e-2749faf628eb_419_dldesign_0_cycle1_af2pred (protein) GKEELLKKAKKAMEETKKAIKEGKKLIKEGASKEELEKAAEELRKKAKEVRELGKELPELKPEAAKVAQEAYETAAELDVEAKKK | not found
7 | design_601_c3fd07b4-2f34-4ad8-bd4e-2749faf628eb_83_dldesign_0_cycle1_af2pred (protein) NEEAKKAYEKAKKVIEKVLKLAKENPELAEAEEQAKKALEKAEEGLKKGDVGLTESALTRAEHLLEVAEAKIAA | not found
8 | design_601_c3fd07b4-2f34-4ad8-bd4e-2749faf628eb_1863_dldesign_0_cycle1_af2pred (protein) SEYEKELAKAEAFVKEALKKSKEEFIAETKKLFEEGSPVYQSALMRALTKAAKEYKDDPEKQKKALDARDTIVD | not found
9 | design_601_c3fd07b4-2f34-4ad8-bd4e-2749faf628eb_731_dldesign_0_cycle1_af2pred (protein) AEAKKELTEEVFEALEYRNEIERKDPELGKKARELLRKAFEEGRKLIKADPEEGTKKAAEIVKKVREEIKKLAE | not found
10 | design_602_0a1f3d3d-7d26-454b-9b34-ebe8ef9bc7d4_127_dldesign_0_cycle1_af2pred (protein) AEEERRKALAKKRAERAKALAVEAKKEGNEEAAKYYEKAAELYAKAAEAPPEERGKLVDEAVEYYGEGELEKIKFK | not found
11 | design_601_c3fd07b4-2f34-4ad8-bd4e-2749faf628eb_503_dldesign_0_cycle1_af2pred (protein) AEKAIGNAHAYKNILKSEAEWSKKLPLEERKKRLKELVEEIAKIAAEAGEEVAEKFRKEAEAFAEEALKKQEEE | not found
12 | design_601_c3fd07b4-2f34-4ad8-bd4e-2749faf628eb_1485_dldesign_0_cycle1_af2pred (protein) GYKERAKKEIEEAKKNLEKAKADPSTAVSLLTDAIAHANAAKSLAEKLEKTDPETGKELIEEAKEIREEAKKVLAERNAA | not found
13 | design_601_c3fd07b4-2f34-4ad8-bd4e-2749faf628eb_1953_dldesign_0_cycle1_af2pred (protein) AVAAKAQAALDRTAALREKHPEAKEYLDKAEEEAKKALADPANAAEYLKKAANYLQEAYQEASEYEFKKK | not found
14 | design_601_c3fd07b4-2f34-4ad8-bd4e-2749faf628eb_1384_dldesign_0_cycle1_af2pred (protein) SKIELLKKAAEYVEEAAKLAKEGGRVSDVIKLLQKAYELAKKAGDEETAKLIKEAAFAVPDPEKAYKLLKEAAERLKEKAKKLE | not found
15 | design_601_c3fd07b4-2f34-4ad8-bd4e-2749faf628eb_1122_dldesign_0_cycle1_af2pred (protein) MEEEKIRKRQAELLKEEAEKEMAAAKASTDAAEAANLGLFARQLYRSAAKIDKENKEEYLKLAEKAEEETKAIVAAKKAA | not found
16 | design_601_c3fd07b4-2f34-4ad8-bd4e-2749faf628eb_72_dldesign_0_cycle1_af2pred (protein) AAAAAAKKAEADATQLDLIAKSTEAIKDKVSPETVADVFAPAAAAYEKAAKLWSGNPAKAAEFKAKAKEMKAKYEKAKKEAE | not found
17 | design_602_0a1f3d3d-7d26-454b-9b34-ebe8ef9bc7d4_95_dldesign_0_cycle1_af2pred (protein) MEELAKKAEEVVEESGEALAKAPREKWPEISELRHESLRALREAGENPETREEHLKEGEKYLEEAKKLAEKGAKE | not found
18 | design_601_c3fd07b4-2f34-4ad8-bd4e-2749faf628eb_334_dldesign_0_cycle1_af2pred (protein) DPASEEAKKLADKMRTAQRLFKQAGLALKEGKRDVDAVAEGYALAKEADPEFAEALEEALKKSVGEEKGTALIEEAKALAKAKAAA | not found
19 | design_601_c3fd07b4-2f34-4ad8-bd4e-2749faf628eb_1838_dldesign_0_cycle1_af2pred (protein) SMAEEILKEFLELAKVMAEDPEKGAKLFAEKVKELDPSIYPFAEAAAKKAAEEGAPLEELERAARAFANVVTT | not found

Row | Binder | binding in a display sort
20 | design_601_c3fd07b4-2f34-4ad8-bd4e-2749faf628eb_2023_dldesign_0_cycle1_af2pred (protein) MREEIIKAIKEAVKELKKLGKLAKEAKKKNPEIGKEAEKDAKKLQKELFEALSSENAVEKLKEVKEKTKKKIEEIKKKVEE | not found
21 | design_601_c3fd07b4-2f34-4ad8-bd4e-2749faf628eb_821_dldesign_0_cycle1_af2pred (protein) EAAAAAAAGEEARRLTRKRLERAEEAEKTKSPLQAANAWLAASEFARHAAEALAKNYPSATETIAELRALAEEAEAKAKELL | not found
22 | design_601_c3fd07b4-2f34-4ad8-bd4e-2749faf628eb_475_dldesign_0_cycle1_af2pred (protein) DEFTEKAKEFAEEVKKKSKELVAKAEAGDAETAKEKRKEAVKLLSEAFSLSVKAKKESKEAYEYMKEAEEIASDAVIKISEIEKKKAA | not found
23 | design_601_c3fd07b4-2f34-4ad8-bd4e-2749faf628eb_190_dldesign_0_cycle1_af2pred (protein) SMEGQELKDKAVDALGDAHLLKIKGKEIDPEIVKIAEKAEEAAKKALKLIKEGNLEEAKEELEKAEELVKKAKELLKKKE | not found
24 | design_601_c3fd07b4-2f34-4ad8-bd4e-2749faf628eb_1497_dldesign_0_cycle1_af2pred (protein) SMEEEEQRRRAIEELKRLMELADKSPSEIAKATREAVAATPLYAERIRKVGTAMMFNPEEGKKLAEEAIKELE | binds (active)
25 | design_601_c3fd07b4-2f34-4ad8-bd4e-2749faf628eb_352_dldesign_0_cycle1_af2pred (protein) AKEDQEASSEMMRYLTKAGKLAKEIGEEEYEKALKEREKVLELSVEDPKKGLEAAKEVLKEYEEKYKKAEEEKKA | not found
26 | design_601_c3fd07b4-2f34-4ad8-bd4e-2749faf628eb_648_dldesign_0_cycle1_af2pred (protein) GTEEALERVRRGAERARRLLDEARKYGADKEKVDALTKEADEALAAAEENPEKAPEYLKRIAEISAEAAELRAEAFAKK | not found
27 | design_601_c3fd07b4-2f34-4ad8-bd4e-2749faf628eb_2221_dldesign_0_cycle1_af2pred (protein) GAAEEAKKALKEAKERIEKVATPETKEFHEKLKEEMEKKVKELMAGDPVEGAKAAAKAAAAYAQEAYEASAEARAKEIIKK | not found
28 | design_601_c3fd07b4-2f34-4ad8-bd4e-2749faf628eb_2200_dldesign_0_cycle1_af2pred (protein) SSEYSKKLAEDLKTFVKNIRDIAKESGDPAVVEQAKAVMAAFVTSEEAGVAAAKKLEAYTKETTNPALAAKAATAYDALKNIADG | not found
29 | design_601_c3fd07b4-2f34-4ad8-bd4e-2749faf628eb_2299_dldesign_0_cycle1_af2pred (protein) MEAKEKAEKAIKRAKEIGEKLIKKVAFNPEAAEKVKKLTEEAIEAIKKDPEEGIKKGAEILQKAREYAAEVLAKN | not found
30 | design_602_0a1f3d3d-7d26-454b-9b34-ebe8ef9bc7d4_149_dldesign_0_cycle1_af2pred (protein) VVEKALKEMEKYIEKAKEEAIKINPKAKEYIEKRAKRIREEAKKGAEEAKKLYKEDPEKGKEKAKEALKKTKGLAESLIEHAKFSAK | not found
31 | design_601_c3fd07b4-2f34-4ad8-bd4e-2749faf628eb_2283_dldesign_0_cycle1_af2pred (protein) AAAEDEAKRALAKKKAEEAKKLAKEAVEGNAEKAEKAAKELEKILKELRALGKAASPAAKAALTAAAHTAAEAYAEAYSAAVVKKEKE | not found
32 | design_601_c3fd07b4-2f34-4ad8-bd4e-2749faf628eb_257_dldesign_0_cycle1_af2pred (protein) VELAKEMKKLIAEAARAAKEDPKKAAKLLKEAAKKAKEIGEIAEPAAKLLEEAAKLLEEGPEKAPEAATLLSEARAEANYVIKSLEL | not found
33 | design_601_c3fd07b4-2f34-4ad8-bd4e-2749faf628eb_461_dldesign_0_cycle1_af2pred (protein) SAEEEAKKLLEEVKKAMSAANFAMAEDLEEGEKAWEEAKKKAKELLEKAEKLNKEEAKKVKEAVEKGEKTYKRIKKDHEEAEKRAKER | not found
34 | design_601_c3fd07b4-2f34-4ad8-bd4e-2749faf628eb_1955_dldesign_0_cycle1_af2pred (protein) MEQEKKDEELLKKVKELGKEATEKSLEDPEKAKEYRKKLIEEAKKAAAEASPEYAKKIAEEAQKAQEEITEAQVEGEKKKK | not found
35 | design_601_c3fd07b4-2f34-4ad8-bd4e-2749faf628eb_1417_dldesign_0_cycle1_af2pred (protein) EEEKLKEAAKRLHEAREKTNEAEQKLKLEGKKNAEELKKELEAAAKVAKAVAEEVKANPEYAKIAETLAKRAEKAAQEA | not found
36 | design_602_0a1f3d3d-7d26-454b-9b34-ebe8ef9bc7d4_204_dldesign_0_cycle1_af2pred (protein) SEEEKKKELLEKTEENKKYLEELRKKYEADPSYKVEAATAEAGVKAAEEAKGENFEEAAEKAQKAYNTFKRMEEAEEEAKKRA | not found
37 | design_602_0a1f3d3d-7d26-454b-9b34-ebe8ef9bc7d4_194_dldesign_0_cycle1_af2pred (protein) AVEAAIEALEELAKKAPPELAEYLKRTAEAAKKAGEKVLRYAVRAAAYATIALEGSPEVAAEAIKKAKEQAEKAEKIAKE | not found
38 | design_601_c3fd07b4-2f34-4ad8-bd4e-2749faf628eb_877_dldesign_0_cycle1_af2pred (protein) NEKAKEALKENKEAAELARKLAKEGIAPEEAARLAQKLQETAAVMKMADKVPKETLEEAIKEGKKAAEEVKKLAKA | not found
